PubChem BioAssay (Tox21)
Inconclusive results are not listed. Activity calls are given as the source filed them. Unless noted, calls come from the whole dose curve.

Experiments:
[1] = Nuclear factor erythroid 2-related factor 2/antioxidant responsive element (Nrf2/ARE) small molecule agonists: qHTS cell viability counter screen in human keratinocytes (AID 1919968; active = well fitted curve in the direction sought with a large enough effect in the repeat runs; an effect the other way counts as inactive or inconclusive; note: nearly all actives have a fitted effect of over 55% in size; note: potency is the fitted concentration of half-maximal effect)
Summary of the method: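 Measured as CellTiter-Fluor fluorescence, this readout tracks cytotoxicity in the same wells as the ARE-luciferase screen. HaCaT reporter cells (1,500/well) received compounds after a 5 h pre-incubation and were exposed for 23 h.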

[2] = Nuclear factor erythroid 2-related factor 2/antioxidant responsive element (Nrf2/ARE) small molecule agonists: luciferase reporter gene qHTS assay in human keratinocytes (AID 1919969); note: nearly all actives have a fitted effect of over 35% in size; note: potency is the fitted concentration of half-maximal effect
[3] = biological target: Gonadotropin-releasing hormone receptor (Homo sapiens) (UniProt P30968); assay: Human gonadotropin-releasing hormone receptor (GnRHR) small molecule agonists, calcium flux assay in GnRHR-HEK293 cells (AID 1920063); note: nearly all actives have a fitted effect of over 35% in size; note: potency is the fitted concentration of half-maximal effect
Chain of Gonadotropin-releasing hormone receptor (Homo sapiens) (P30968 whole entry, looked up): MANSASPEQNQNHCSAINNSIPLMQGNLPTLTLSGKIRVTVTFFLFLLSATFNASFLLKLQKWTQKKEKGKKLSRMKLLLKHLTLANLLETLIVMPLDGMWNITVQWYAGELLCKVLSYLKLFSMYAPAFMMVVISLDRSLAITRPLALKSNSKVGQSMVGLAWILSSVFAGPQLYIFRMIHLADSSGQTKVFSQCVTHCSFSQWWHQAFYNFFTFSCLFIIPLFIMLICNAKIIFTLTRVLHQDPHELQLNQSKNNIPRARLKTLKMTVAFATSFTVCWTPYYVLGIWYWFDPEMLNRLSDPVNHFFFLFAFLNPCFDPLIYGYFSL
Summary of the method: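 Fluorescence kinetics (480 nm excitation, 540 nm emission; 3 min, 1 s steps) report calcium mobilisation in human GnRHR-HEK293 cells in agonist mode. Dye incubation: 1 h, 37 C.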

[4] = biological target: KiSS-1 receptor (Homo sapiens) (UniProt Q969F8); assay: Human kisspeptin (KISS1R) small molecule agonists, calcium flux assay in KISS1R-HEK293 cells (AID 1920064; active = well fitted curve in the direction sought with a large enough effect in the repeat runs; an effect the other way counts as inactive or inconclusive)
Chain of KiSS-1 receptor (Homo sapiens) (Q969F8 whole entry, looked up): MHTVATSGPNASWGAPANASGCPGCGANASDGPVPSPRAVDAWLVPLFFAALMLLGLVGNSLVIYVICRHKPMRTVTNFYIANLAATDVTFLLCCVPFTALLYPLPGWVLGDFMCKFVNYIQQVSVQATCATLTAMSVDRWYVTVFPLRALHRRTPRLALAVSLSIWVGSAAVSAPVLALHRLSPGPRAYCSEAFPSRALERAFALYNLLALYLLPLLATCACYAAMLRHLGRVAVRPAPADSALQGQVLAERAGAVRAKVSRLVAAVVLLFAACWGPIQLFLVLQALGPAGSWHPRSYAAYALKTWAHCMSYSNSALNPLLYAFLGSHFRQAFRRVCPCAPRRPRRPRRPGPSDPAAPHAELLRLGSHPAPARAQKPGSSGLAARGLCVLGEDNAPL
Summary of the method: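 Measures KISS1R agonism through calcium-sensitive dye fluorescence in stably transfected HEK293 cells, read for 3 min after pin-tool compound delivery; 15-point titrations in triplicate.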

[5] = G protein-coupled receptor (GPCR) small molecule agonists, calcium flux assay: HEK293 wild type cell line counter screen (AID 1920065)
Summary of the method: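 Readout: fluorescence at 480 nm excitation/540 nm emission, sampled at 1 s intervals for 3 min. Cells had been cultured 18 h, then dye-loaded 1 h at 37 C before compound or ATP addition.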

[6] = p53 small molecule agonists, cell-based qHTS assay with human liver microsomes (AID 1963577);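 note: p53 response element beta-lactamase reporter cells with liver microsomes plus NADPH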
Summary of the method: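 With metabolic activation: human liver microsomes (0.5 mg/mL final) plus NADPH (0.5 mg/mL final) added alongside compounds to p53RE-bla cells; 16 h 37 C exposure; beta-lactamase read by LiveBLAzer fluorescence.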

[7] = p53 small molecule agonists, cell-based qHTS assay with rat liver microsomes (AID 1963578)
Summary of the method: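 Metabolic activation by rat liver microsomes and NADPH, each 0.5 mg/mL final, added right after compounds to p53RE-bla reporter cells (4,000/well, plated 5 h earlier). 16 h at 37 C, then LiveBLAzer substrate for 2 h at room temperature in the dark; fluorescence read-out.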

[8] = p53 small molecule agonists, cell-based qHTS assay with human liver microsomes: qHTS cell viability counter screen (AID 1963579); note: nearly all actives have a fitted effect of over 45% in size
Summary of the method: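 Metabolic activation used human liver microsomes and NADPH, both 0.5 mg/mL final, over 16 hours at 37 C on p53RE-bla cells (4,000/well). Cytotoxicity measured by CellTiter-Glo luminescence, 30 min at room temperature.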

[9] = p53 small molecule agonists, cell-based qHTS assay with rat liver microsomes: qHTS cell viability counter screen (AID 1963580); note: nearly all actives have a fitted effect of over 45% in size; note: potency is the fitted concentration of half-maximal effect
Summary of the method: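 p53RE-bla HCT-116 cells (4,000/well) rested 5 h at 37 C, then given Tox21 compounds in DMSO with rat liver microsomes (0.5 mg/mL final) plus NADPH (0.5 mg/mL final) for 16 h at 37 C. Viability read by CellTiter-Glo luminescence after 30 min at room temperature.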

[10] = biological target: 5-hydroxytryptamine receptor 2A (Homo sapiens) (UniProt P28223); assay: 5-hydroxytryptamine receptor 2A (HTR2A) small molecule antagonists, cell-based qHTS assay (AID 1963586); note: nearly all actives have a fitted effect of over 45% in size
Chain of 5-hydroxytryptamine receptor 2A (Homo sapiens) (P28223 whole entry, looked up): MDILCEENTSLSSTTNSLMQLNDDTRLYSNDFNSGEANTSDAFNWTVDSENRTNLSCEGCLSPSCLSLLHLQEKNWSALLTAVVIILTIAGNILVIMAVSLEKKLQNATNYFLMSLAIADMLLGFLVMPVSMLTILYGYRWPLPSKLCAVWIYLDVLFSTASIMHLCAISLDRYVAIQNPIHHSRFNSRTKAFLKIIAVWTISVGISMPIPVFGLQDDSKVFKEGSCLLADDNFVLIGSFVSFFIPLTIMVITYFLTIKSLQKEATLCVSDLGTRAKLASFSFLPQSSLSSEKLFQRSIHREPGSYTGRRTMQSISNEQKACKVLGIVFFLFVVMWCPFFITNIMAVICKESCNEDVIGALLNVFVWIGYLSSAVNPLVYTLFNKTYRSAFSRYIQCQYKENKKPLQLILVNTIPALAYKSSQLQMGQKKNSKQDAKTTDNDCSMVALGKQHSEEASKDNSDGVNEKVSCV
Summary of the method: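 Antagonist-mode intracellular calcium assay: DOI (4 nM) added after 5 min compound pre-incubation at room temperature to dye-loaded HTR2A-CHO cells. Fluorescence followed for 3 min, sampled every second.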

[11] = biological target: 5-hydroxytryptamine receptor 2A (Homo sapiens) (UniProt P28223); assay: 5-hydroxytryptamine receptor 2A (HTR2A) small molecule agonists, cell-based qHTS assay (AID 1963587); note: nearly all actives have a fitted effect of over 30% in size
Summary of the method: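 HTR2A-CHO cells, plated 18 h at 37 C/5% CO2, dye-loaded 1 h at 37 C; compounds in DMSO added by pin tool (agonist mode). Intracellular calcium flux read as kinetic fluorescence on FDSS over 2 min at 1 s intervals.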

[12] = biological target: Muscarinic acetylcholine receptor M1 (Homo sapiens) (UniProt P11229); assay: Cholinergic receptor muscarinic 1 (CHRM1) small molecule antagonists, cell-based qHTS assay (AID 1963588); note: nearly all actives have a fitted effect of over 40% in size
Chain of Muscarinic acetylcholine receptor M1 (Homo sapiens) (P11229 whole entry, looked up): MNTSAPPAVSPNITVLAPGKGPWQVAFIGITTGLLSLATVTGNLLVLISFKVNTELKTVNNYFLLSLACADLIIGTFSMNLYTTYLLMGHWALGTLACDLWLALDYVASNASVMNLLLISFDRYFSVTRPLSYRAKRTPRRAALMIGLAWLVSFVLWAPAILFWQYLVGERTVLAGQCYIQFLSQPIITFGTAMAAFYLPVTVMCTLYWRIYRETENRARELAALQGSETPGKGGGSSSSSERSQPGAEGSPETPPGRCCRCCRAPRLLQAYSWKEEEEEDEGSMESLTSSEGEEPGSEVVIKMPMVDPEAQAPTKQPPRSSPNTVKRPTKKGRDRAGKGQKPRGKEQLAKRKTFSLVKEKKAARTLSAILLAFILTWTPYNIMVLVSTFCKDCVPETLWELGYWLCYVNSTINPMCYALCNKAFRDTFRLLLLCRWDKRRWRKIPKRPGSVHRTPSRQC
Summary of the method: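 CHRM1-CHO calcium-flux assay, antagonist mode. Cells were seeded 18 h, dye-loaded 1 h at 37 C and given compound for 5 min at RT, then acetylcholine was added at 50nM. FDSS fluorescence was read 3 min; 15 concentrations, three runs.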

[13] = biological target: Muscarinic acetylcholine receptor M1 (Homo sapiens) (UniProt P11229); assay: Cholinergic receptor muscarinic 1 (CHRM1) small molecule agonists, cell-based qHTS assay (AID 1963589); note: nearly all actives have a fitted effect of over 35% in size; note: potency is the fitted concentration of half-maximal effect
Summary of the method: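 Each compound was tested at 15 concentrations across three independent runs on dye-loaded CHO cells stably expressing human CHRM1, reading intracellular calcium fluorescence kinetically at 1 sec intervals.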

[14] = cAMP Responsive Elements (CRE) small molecule agonists, cell-based qHTS assay (AID 1963590)
Summary of the method: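 Cell line: CRE-bla HEK 293T; medium DMEM/10% dialyzed FBS/0.1 mM NEAA/1 mM pyruvate/25 mM HEPES; 3 h compound exposure; beta-lactamase FRET readout after 2 h substrate loading at RT.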

[15] = cAMP Responsive Elements (CRE) small molecule antagonists, cell-based qHTS assay (AID 1963591; active = well fitted inhibition curve with a large enough effect in the signal ratio in the repeat runs, not every such curve was filed as active; the % refers to the signal ratio)
Summary of the method: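 Inhibition of NKH477-driven (0.25 uM final) CRE-beta-lactamase signal in HEK293T cells, 3 h compound exposure at 37 °C, detected by FRET substrate fluorescence.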

[16] = biological target: Beta-2 adrenergic receptor (Homo sapiens) (UniProt P07550); assay: Adrenergic beta2 receptor (ADRB2) small molecule antagonists, cell-based qHTS assay (AID 1963592); note: series mostly up to about 92 µM; nearly all actives have a fitted effect of over 50% in size
Chain of Beta-2 adrenergic receptor (Homo sapiens) (P07550 whole entry, looked up): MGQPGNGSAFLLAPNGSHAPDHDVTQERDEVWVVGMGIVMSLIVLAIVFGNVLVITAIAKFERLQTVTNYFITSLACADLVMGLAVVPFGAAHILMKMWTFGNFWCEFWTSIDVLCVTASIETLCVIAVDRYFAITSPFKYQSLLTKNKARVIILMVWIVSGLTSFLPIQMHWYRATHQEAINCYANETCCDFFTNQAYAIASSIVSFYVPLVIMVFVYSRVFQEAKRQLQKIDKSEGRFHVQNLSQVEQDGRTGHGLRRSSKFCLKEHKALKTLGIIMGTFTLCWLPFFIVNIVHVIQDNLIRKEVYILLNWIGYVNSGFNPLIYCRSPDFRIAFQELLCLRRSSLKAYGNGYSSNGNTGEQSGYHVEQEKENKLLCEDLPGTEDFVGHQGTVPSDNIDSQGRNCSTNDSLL
Summary of the method: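 Cells (CHO, stable ADRB2 overexpression) incubated 18-20hr at 37C; compounds added from DMSO; agonist mix (1nM isoproterenol, 100uM IBMX, 25uM Ro-20-1724) added; 0.5hr RT; d2-cAMP and anti-cAMP-cryptate added; 1hr RT; 665/615 nm read.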

[17] = biological target: D(2) dopamine receptor (Homo sapiens) (UniProt P14416); assay: Dopamine D2 receptor (DRD2) small molecule agonists, cell-based qHTS assay (AID 1963594); note: nearly all actives have a fitted effect of over 35% in size
Chain of D(2) dopamine receptor (Homo sapiens) (P14416 whole entry, looked up): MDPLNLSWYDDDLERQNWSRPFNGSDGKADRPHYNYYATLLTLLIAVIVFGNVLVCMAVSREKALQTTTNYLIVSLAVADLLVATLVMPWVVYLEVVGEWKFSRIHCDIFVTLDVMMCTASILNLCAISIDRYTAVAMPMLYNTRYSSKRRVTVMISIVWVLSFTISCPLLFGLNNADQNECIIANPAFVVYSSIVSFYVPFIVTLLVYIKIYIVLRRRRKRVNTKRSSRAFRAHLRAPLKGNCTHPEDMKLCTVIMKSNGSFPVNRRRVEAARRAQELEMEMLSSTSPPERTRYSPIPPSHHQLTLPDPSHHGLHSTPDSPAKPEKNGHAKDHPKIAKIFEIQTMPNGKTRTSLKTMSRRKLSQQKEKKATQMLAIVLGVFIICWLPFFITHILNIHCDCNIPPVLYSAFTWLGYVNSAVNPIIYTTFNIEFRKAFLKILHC
Summary of the method: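 HEK293 cells stably expressing DRD2 were cultured 24 h at 37 C, then given Ro20-1724 (0.1 mM final) and compounds for 10 min at room temperature. NKH477 (200nM) was then added for 30 min. cAMP was read by HTRF.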

[18] = biological target: D(2) dopamine receptor (Homo sapiens) (UniProt P14416); assay: Dopamine D2 receptor (DRD2) small molecule antagonists, cell-based qHTS assay (AID 1963595; active = well fitted inhibition curve with a large enough effect in the signal ratio in the repeat runs, with a control signal flat; the % refers to the signal ratio)
Summary of the method: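 DRD2-HEK293; 0.1 mM Ro20-1724; cpd 10 min RT; NKH477 200 nM + quinpirole 12 nM, 30 min RT; HTRF cAMP (cAMP-d2/anti-cAMP cryptate), 665/620 nm ratio after 1 h.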

[19] = p53 small molecule agonists, cell-based qHTS assay: qHTS cell viability counter screen (AID 1963581); note: nearly all actives have a fitted effect of over 45% in size
Summary of the method: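 In the same plates used for the p53 bla reporter, HCT-116 cells given compounds for 16 h at 37 C received CellTiter-Glo; luminescence was recorded 30 min later at room temperature.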

[20] = biological target: Beta-2 adrenergic receptor (Homo sapiens) (UniProt P07550); assay: Adrenergic beta2 receptor (ADRB2) small molecule agonists, cell-based qHTS assay (AID 1963593);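 note: CHO cells stably overexpressing human ADRB2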
Summary of the method: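 CHO cells stably over-expressing ADRB2 were plated overnight at 37C, then dosed with compounds plus a stimulation mix containing 100uM IBMX and 25uM Ro-20-1724 for 0.5hr at room temperature. cAMP was measured by HTRF competition, 1hr.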

Measured: Potency

OCCCCCCO
inactive: [1] | [2] | [3] | [4] | [5] | [6] | [7] | [8] | [9] | [10] | [11] | [12] | [13] | [14] | [15] | [16] | [17] | [18]

CC(C)(O)c1coc(S(=O)(=O)NC(=O)Nc2c3c(cc4c2CCC4)CCC3)c1
active: [2] 61.1 µM
inactive: [1] | [3] | [4] | [5] | [6] | [7] | [8] | [9] | [19] | [11] | [12] | [13] | [16] | [20] | [17] | [18]

O=c1cccccc1O
inactive: [3] | [4] | [5] | [6] | [7] | [8] | [10] | [11] | [13] | [14] | [15] | [16] | [17] | [18]
active: [1] 44.1 µM | [2] 24.8 µM | [9] 29.4 µM

OCC(CO)n1cnc(-c2ccc(F)cc2)c1-c1ccnc(Oc2ccccc2)n1
inactive: [1] | [2] | [3] | [4] | [5] | [6] | [7] | [8] | [9] | [10] | [11] | [12] | [13] | [16] | [20] | [17] | [18]

CC(=O)OCC(C)C
inactive: [1] | [2] | [3] | [4] | [5] | [6] | [7] | [8] | [9] | [10] | [11] | [13] | [14] | [15] | [16] | [20] | [17] | [18]

C=CC(=O)OCC[N+](C)(C)C
active: [3] 0.438 µM | [13] 0.0438 µM
inactive: [1] | [2] | [4] | [5] | [6] | [7] | [8] | [9] | [10] | [11] | [14] | [15] | [16] | [20] | [18]

NC(=O)C(=O)N/N=C/c1ccc([N+](=O)[O-])o1
active: [2] 29.8 µM
inactive: [1] | [3] | [4] | [5] | [6] | [7] | [8] | [9] | [10] | [11] | [12] | [13] | [15] | [16] | [20] | [18]
